Data reported in PubChem BioAssay AID2235 (The Scripps Research Institute Molecular Screening Center, 2010).
Out of some 320,000 compounds screened, about 2,800 (0.88%) were called active.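 How the source made its calls: active means inhibition above the mean inhibition of all tested compounds plus 3 SD, computed separately for each screening campaign (cut at about 15% in these data); inactive means the rest.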 For the sample, actives were picked, then their nearest neighbours and some compounds at random.

Each compound was assayed against Serine/threonine-protein phosphatase PP1-alpha catalytic subunit (Homo sapiens) (UniProt P62136) (assay: PP1-alpha phosphatase inhibitors, primary screen, counter-screen for PP5 inhibitor project, biochemical, fluorescence, OMFP substrate, single point (AID 2235)). Conditions: purified PP1alpha, at 6.7 µM, active compounds read high.
Chain of Serine/threonine-protein phosphatase PP1-alpha catalytic subunit (Homo sapiens) (P62136 whole entry, looked up): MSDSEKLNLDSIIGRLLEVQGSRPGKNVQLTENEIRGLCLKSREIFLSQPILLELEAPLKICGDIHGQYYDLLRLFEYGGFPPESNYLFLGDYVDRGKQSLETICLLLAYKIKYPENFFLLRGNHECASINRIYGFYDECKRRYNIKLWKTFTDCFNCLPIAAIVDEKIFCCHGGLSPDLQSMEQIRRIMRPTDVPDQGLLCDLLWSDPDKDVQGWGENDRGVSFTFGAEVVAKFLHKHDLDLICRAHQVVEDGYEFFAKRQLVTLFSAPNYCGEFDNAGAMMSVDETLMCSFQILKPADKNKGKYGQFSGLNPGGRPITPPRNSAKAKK

SMILES	inhibition
Cc1ccc(N2C(=O)C3N=NN(CC(=O)N4N=C(c5cccc6ccccc56)CC4c4ccccc4)C3C2=O)cc1 (centres undefined)	29.8% (active)
O=C1CCCCN1CCCC(=O)N1CCCC(Nc2ccc(F)cc2)C1 (centres undefined)	-8.73% (inactive)
CC1=NN(c2ccccc2)C(=O)C1C(=O)c1ccc([N+](=O)[O-])cc1 (centres undefined)	-1.75% (inactive)
O=C(NCc1cccs1)c1cc(-c2ccccn2)nc2ccc(Br)cc12	0.34% (inactive)
CN(C)c1nc(Nc2ccc(Cl)c(Cl)c2)nc(N(C)C)n1	0.07% (inactive)
CSc1ncccc1C(=O)Nc1ccc2c(c1)OCO2	-1.92% (inactive)
O=C(O)c1cccc(N=NN2CCCCCC2)c1	2.62% (inactive)
CCOC(=O)c1ccc[n+](CC(=O)Nc2ccccc2OC(F)F)c1	-3.16% (inactive)
Cc1ccc(NS(=O)(=O)c2ccc(N/N=C/c3ccccc3OCC(=O)O)c([N+](=O)[O-])c2)c(C)c1	21.9% (active)
COC(=O)c1c(C)c(C)nc(N)c1C#N	-0.85% (inactive)
Cc1cccc2cc(CN(Cc3ccc4c(c3)OCO4)Cc3nnnn3C3CCCC3)c(=O)[nH]c12	-2.51% (inactive)
Cc1ccc(N=C2NC(=O)c3cccc([N+](=O)[O-])c32)cc1	-1.21% (inactive)
O=C(Nn1c(SCc2ccc([N+](=O)[O-])cc2)nc2ccccc2c1=O)c1ccc(F)cc1	15.9% (active)
COc1cc(C2C(C(=O)c3ccc(C)o3)=C(O)C(=O)N2CCc2ccccc2)ccc1O (centres undefined)	32.7% (active)
O=S(=O)(NCCc1ccccn1)c1cc(Cl)cc(Cl)c1O	-3.07% (inactive)
CC1CCCCN1C(=O)Cn1c(=O)oc2cc(S(=O)(=O)N3CCCCC3)ccc21 (centres undefined)	5.73% (inactive)
C=CCNC(=O)CSc1nc2scc(-c3ccco3)c2c(=O)n1CC=C	3.47% (inactive)
COc1cc(NC(=O)COC(=O)c2cnc(C)cn2)c(C)cc1[N+](=O)[O-]	-3.47% (inactive)
O=C(O)CC(CC(=O)N1CCOCC1)c1ccccc1 (centres undefined)	-2.86% (inactive)
COc1ccc2c(CN3CCN(S(=O)(=O)c4cccs4)CC3)cc(=O)oc2c1	4.63% (inactive)
Cc1ccc(Oc2nc3ccccc3n3c(C)nnc23)cc1	-3.88% (inactive)
CC(C)c1nnc(NC(=O)CCC(=O)N2CCN(c3cccc(Cl)c3)CC2)s1	-3.62% (inactive)
CCOc1cc(-c2nc3cc(C)ccn3c2NCC2CCCO2)ccc1O (centres undefined)	-2.03% (inactive)
Cc1ccc(S(=O)(=O)CCC(=O)OCc2ccccc2)cc1	-6.27% (inactive)
CCCN1CCN(C(=O)CCCNC(=O)c2ccc(Cl)cc2)CC1	-3.09% (inactive)

SMILES	inhibition
O=C(NCC(c1ccco1)N1CCc2ccccc2C1)c1ccccc1Cl (centres undefined)	-5.84% (inactive)
Cc1ccc2cc(CCNC(=O)c3ccc4c(c3)OCO4)c(=O)[nH]c2c1	0.9% (inactive)
Cc1cc(NC(=O)OC(C)C)ccc1-c1ccc(NC(=O)OC(C)C)cc1C	-5.37% (inactive)
Cc1cc(N/N=C\c2ccc(Br)cc2)nc(-n2nc(C)cc2C)n1	21.7% (active)
COCCCNC(=O)C1CC(=O)N(CCc2ccccc2)C1 (centres undefined)	0.11% (inactive)
Cc1ccc2nc(N(CCN(C)C)C(=O)C3=COCCO3)sc2c1	-4.21% (inactive)
O=C(CCCN1C(=O)/C(=C/c2ccccc2)SC1=S)Nc1ccc(O)cc1	1.67% (inactive)
CCC(C)(C)NC(=O)C(c1ccc(O)cc1)N(C(=O)Cn1nnc2ccccc21)c1ccc(NC(C)=O)cc1 (centres undefined)	4.46% (inactive)
COc1ccc2nc(Nc3nc(-c4ccncc4)cs3)sc2c1	15.7% (active)
COc1ccc(C2C(C(C)=O)=C(O)C(=O)N2CCc2c[nH]c3ccccc23)cc1 (centres undefined)	18.3% (active)
N=c1c2c(-c3ccccc3)c(-c3ccccc3)n(Cc3ccccc3)c2ncn1CCCO	7.81% (inactive)
Cc1ccc(C)c(Cn2cnc3c(oc4ccccc43)c2=O)c1	1.24% (inactive)
C#CCOCCOCCOCCNc1nc(N2CCN(C(=O)[C@H](CCCCN)n3cc(CCC(=O)O)nn3)CC2)nc(N2CCN(C(=O)[C@H](CCCCN)n3cc(CC(C)O)nn3)CC2)n1 (some centres undefined)	5.96% (inactive)
Cc1ccc(OCC(=O)Nc2ccc(-c3nnc(-c4ccco4)o3)cc2)cc1	24.5% (active)
CN(C)c1ccc(/C=N/Nc2cc(N3CCOCC3)nc(N3CCOCC3)n2)cc1	-2.51% (inactive)
Cc1cc(C)cc(NC(=O)NCc2ccccn2)c1	-2.05% (inactive)
COc1cccc(NC(=O)C(Sc2nnnn2C)c2ccccc2)c1 (centres undefined)	-7.84% (inactive)
NS(=O)(=O)c1cccc(NC(=O)CN2CCCc3ccccc32)c1	-0.85% (inactive)
O=C(CN1CCN(c2ccc(F)cc2)CC1)Nc1ccccc1	2.42% (inactive)
Cc1nc2c(C(=O)NCc3ccc4c(c3)OCO4)c[nH]n2c(=O)c1Cc1ccccc1F	42.6% (active)
COc1ccc(CNC(=O)C(c2ccc(O)cc2)N(Cc2ccco2)C(=O)c2snc(C(N)=O)c2N)cc1 (centres undefined)	4.97% (inactive)
Nn1c(SCc2ccccc2)nnc1C1CCCCC1	-2.09% (inactive)
O=C(CSc1nnnn1-c1ccc(O)cc1)N1N=C(c2ccc3ccccc3c2)CC1c1ccccc1 (centres undefined)	-3.09% (inactive)
CCc1ccc(CNC(=O)C2CCN(c3nnc(C)c4c(C)n(-c5ccc(C)cc5)nc34)CC2)cc1	16.5% (active)
